Experimental data reported in PubChem BioAssay AID504832 (National Center for Advancing Translational Sciences (NCATS), 2011).
The whole screen tested about 310,000 compounds, of which about 18,000 (5.8%) were called active. Inconclusive results (about 22%) are left out. This is one part of a sample in which actives are shown more often than they occur. The call rests on the fitted dose curve; in most records, active means well fitted inhibition curve with a large enough effect; inconclusive means small, poorly fitted or top-dose-only effect, or another doubt; inactive means no such curve, though single readings can be large or run the other way.

Assay: Primary qHTS for delayed death inhibitors of the malarial parasite plastid, 48 hour incubation
Settings: P. falciparum luciferase growth in erythrocytes; series mostly up to 28.7 µM; activity change, negative = inhibition: at the top concentration
Excerpt: The goal of this screen is to discover new antimalarial compounds that act by inhibiting the development of the apicoplast in the malarial parasite Plasmodium falciparum. The biochemical processes that make this organelle essential for erythrocytic stage parasites are not well understood. However, antibiotics such as azithromycin and tetracycline, which target the apicoplast translational machinery, have a potent antimalarial effect.
We have developed a cell-based assay that measures parasite growth based on the expression of an integrated copy of a firefly luciferase reporter. To detect small molecules that cause this "delayed death" phenotype, erythrocytes infected with the luciferase-expressing parasites were incubated with compounds for either one or two generations, corresponding to 48 and 96 hours, respectively. Compounds that inhibit parasite growth in the second generation, but not the first, should be enriched in antimalarials that target the apicoplast. Growth inhibition is detected by a decrease in luciferase activity.
Assay Provider: David Fidock and Eric Ekland, Columbia University
Keywords: NIH Roadmap, MLPCN, MLI, MLSMR, qHTS, NCGC, qHTS, malaria, luciferase, viability
Four microliters of culture medium (RPMI 1640 with 0.5% w/v Albumax (GIBCO), 24 mM sodium bicarbonate and 10 ug/mL gentamycin) were dispensed by a Multi-drop Combi into white solid 1536-well plates (Grenier) and 23 nL compound was added by a pin tool. Four microliters of infected erythrocytes (2% hematocrit, 0.1% parasitemia final concentration) in culture medium were dispensed and the plates incubated for 48 hours at 37 C in 5% CO2. Two microliters of luciferase detection reagent was added and luminescence was detected by a ViewLux (PerkinElmer) reader.
On the % scale 0 is the no-effect control and ±100 the full control effect; potency means the concentration at half of the fitted maximal effect.

Compound | activity change, negative = inhibition | Potency
COC(=O)c1ccc(CSc2ccc3nnc(-c4ccccc4)n3n2)o1 |  | 10.4 µM (active)
COc1ccc(-c2nnc(SCc3cccnc3)o2)cc1 | -42.2% (inactive) | 
COc1cccc(CNS(=O)(=O)c2ccc3c(c2)N(C(C)=O)CCS3)c1 | -9.9% (inactive) | 
C=CCc1cccc(/C=N/NC(=O)COc2ccc(-n3cnnn3)cc2)c1O | -22% (inactive) | 
CCOC(=O)N1CCN(C(=O)c2ccc(S(=O)(=O)c3ccc(C)cc3)c(NC(C)=O)c2)CC1 | -6.92% (inactive) | 
CC1CN(C(=S)Nc2ccc(S(N)(=O)=O)cc2)CC(C)O1 (configuration not stated) | -0.819% (inactive) | 
O=C(Nc1cn(-c2ccccc2)nc1-c1ccccc1)c1ccccc1 | -6.02% (inactive) | 
Cc1c(C(C)CCCO)oc(=O)c2c1Oc1c(C)c(C(C)C[C@@H](C)O)oc(=O)c1C2 (some centres not stated) | -39.1% (inactive) | 
COc1ccccc1N1CC(C(=O)NCCN2C(=O)S/C(=C\c3cccnc3)C2=O)CC1=O (configuration not stated) | -2.32% (inactive) | 
CCCOc1ccc(Cc2c(O)nc(N)[nH]c2=O)cc1C | -5.97% (inactive) | 
COC(=O)CCNc1ccc2c(c1)OCCO2 | 157% (inactive) | 
CCCCCn1c(=O)c(C(=O)Nc2c(C)n(C)n(-c3ccccc3)c2=O)c(O)c2ccccc21 | 122% (inactive) | 
C[n+]1ccccc1C1CCCC/C1=N\Nc1ccc([N+](=O)[O-])cc1[N+](=O)[O-] (configuration not stated) |  | 3.7 µM (active)
N#Cc1ccc(OCC(=O)NC(=O)NC2CCS(=O)(=O)C2)cc1 (configuration not stated) | -8.11% (inactive) | 
Cc1ccccc1OCC(=O)Nc1ccc2c(c1)ncn2C | -39.5% (inactive) | 
C#CCOCCOCCOCCNc1nc(N2CCN(C(=O)CCCCCCCCCCNC(=O)Cn3cc(CCCCCN)nn3)CC2)nc(N2CCN(C(=O)CCCCCCCCCCNC(=O)[C@H](CO)n3cc(CCCSC)nn3)CC2)n1 |  | 2.94 µM (active)
CCCC(C)c1nnc(NC(=O)C2CC(=O)N(c3ccc(OCC)cc3)C2)s1 (configuration not stated) | 5.54% (inactive) | 
O=C(CN1CCN(C(=O)c2ccco2)CC1)Nc1ccc(Cl)c(C(F)(F)F)c1 | -1.32% (inactive) | 
O=C(c1ccncc1)N1CCN(S(=O)(=O)c2cc(C(F)(F)F)cc(C(F)(F)F)c2)CC1 |  | 11.7 µM (active)
COc1ccccc1-n1c(SCC(=O)O)nc2sc3c(c2c1=O)CCC3 | -4.58% (inactive) | 
COc1ccc(CNC(=O)C2CCN(C(=O)c3ccccc3)CC2)cc1 | -3.24% (inactive) | 
CCc1nnc(NC(=O)CSCc2cc(=O)n3cc(C)sc3n2)s1 | -17.5% (inactive) | 
CCOc1ccc(NS(=O)(=O)c2ccc(C(=O)NCC(c3ccccc3OC)N3CCCC3)cc2)cc1 (configuration not stated) |  | 10.4 µM (active)
C[C@H](OC(=O)n1ccnc1)[C@@H]1O[C@@]2(C)CCC[C@@H]1O2 | 2.35% (inactive) | 
CC(C)CC(=O)Nc1ccc(Cc2ccncc2)cc1 | 5.98% (inactive) | 
Cc1ccc2c(c1)N(CC(=O)N1CCC(C)CC1)C(=O)c1cccnc1O2 | -21.1% (inactive) | 

Compound | activity change, negative = inhibition | Potency
Cc1ccc(Cl)c(OCC(=O)N2CCc3ccccc3C2)c1 | 24.2% (inactive) | 
COC(=O)C(NC(=O)c1ccc(OC)cc1)(Nc1ncc(S(=O)(=O)c2ccc([N+](=O)[O-])cc2)s1)C(F)(F)F (configuration not stated) |  | 8.28 µM (active)
Cc1cccc(NC(=S)NCCc2ccc(Cl)cc2)c1C |  | 2.94 µM (active)
COc1cc(C(C(=O)NC2CCCC2)N(Cc2ccccc2)C(=O)c2snc(C(N)=O)c2N)ccc1O (configuration not stated) | -28.9% (inactive) | 
COC(=O)c1ccc(CSc2nnc(N)s2)o1 | 39% (inactive) | 
CC1CCN(C(=O)Cn2nnnc2CN2CCOCC2)CC1 | 5.66% (inactive) | 
Cc1ccnc(NC(=O)CNC(=O)c2ccccc2)c1 | 57.5% (inactive) | 
O=C(CC1SC(=Nc2ccccc2)N(Cc2ccccn2)C1=O)Nc1cccc(Cl)c1 (configuration not stated) |  | 6.57 µM (active)
CS(=O)(=O)N1CCN(C(=O)c2cc3ccccc3oc2=O)CC1 | -0.673% (inactive) | 
CCCCc1nc2cc(C(=O)N3CCCCC3CCO)ccc2o1 (configuration not stated) | 30.8% (inactive) | 
Cc1cc(CN(C)C(=O)c2cc(COc3ccc(C)c(C)c3)on2)n[nH]1 | 213% (inactive) | 
CCOC(CNC(=O)C(=O)NCC(c1ccco1)N1CCN(c2ccc(OC)cc2)CC1)OCC (configuration not stated) | 3.86% (inactive) | 
CC(=O)NC(=O)c1ccccc1O | -11.5% (inactive) | 
CC(=O)c1ccc(NC(=O)Cn2c(=O)oc3ccccc32)cc1 | 0.659% (inactive) | 
CCCCC(=O)Nc1ccc2c(c1)OCCO2 | 132% (inactive) | 
CCOC(=O)c1c(NC(=S)NC)sc2c1CCCC2 |  | 9.28 µM (active)
CCN1CCN(c2nc(Nc3cc(OC)ccc3OC)nc(Nc3cc(OC)ccc3OC)n2)CC1 |  | 9.28 µM (active)
CCOc1ccc2cc(C#N)c(SCC(=O)OC)nc2c1 | 202% (inactive) | 
CCOc1ccc(-n2c(SCC(=O)OC)nc3sc4c(c3c2=O)CCN(C)C4)cc1 |  | 0.928 µM (active)
CCc1ccc(NC(=O)N[C@H](C(=O)O)C(C)CC)cc1 (some centres not stated) | 22.8% (inactive) | 
CC1CCC(NC(=O)CNC(=O)c2ccc3ccccc3c2)CC1 (configuration not stated) | 51.1% (inactive) | 
C=CCNC(=S)N/N=C/c1ccc(OCc2ccccc2)cc1 | -2.98% (inactive) | 
O=C(NCc1ccccc1Cl)C1CCN(S(=O)(=O)c2cccc3nonc23)CC1 | 5.07% (inactive) | 
O=C(NCCc1ccc(Cl)cc1)C1CCCN1C(=O)NCc1ccccc1 (configuration not stated) | 8.13% (inactive) | 
COCCn1c(SCC(=O)Nc2nc(C)cs2)nnc1C(C)C | 4.19% (inactive) | 
COCCCNC(=O)[C@H]1N2C(=O)c3ccccc3C2SC1(C)C (some centres not stated) | 1.37% (inactive) | 
